From ChEMBL document CHEMBL1961873, “Compounds: GSK PKIS; Assays: Nanosyn kinase panel” (2012)

Each compound was assayed against T1, Mitogen-activated protein kinase kinase kinase kinase 2 (Homo sapiens) (UniProt Q12851). Conditions: at 0.1 µM.
T1 sequence (whole entry): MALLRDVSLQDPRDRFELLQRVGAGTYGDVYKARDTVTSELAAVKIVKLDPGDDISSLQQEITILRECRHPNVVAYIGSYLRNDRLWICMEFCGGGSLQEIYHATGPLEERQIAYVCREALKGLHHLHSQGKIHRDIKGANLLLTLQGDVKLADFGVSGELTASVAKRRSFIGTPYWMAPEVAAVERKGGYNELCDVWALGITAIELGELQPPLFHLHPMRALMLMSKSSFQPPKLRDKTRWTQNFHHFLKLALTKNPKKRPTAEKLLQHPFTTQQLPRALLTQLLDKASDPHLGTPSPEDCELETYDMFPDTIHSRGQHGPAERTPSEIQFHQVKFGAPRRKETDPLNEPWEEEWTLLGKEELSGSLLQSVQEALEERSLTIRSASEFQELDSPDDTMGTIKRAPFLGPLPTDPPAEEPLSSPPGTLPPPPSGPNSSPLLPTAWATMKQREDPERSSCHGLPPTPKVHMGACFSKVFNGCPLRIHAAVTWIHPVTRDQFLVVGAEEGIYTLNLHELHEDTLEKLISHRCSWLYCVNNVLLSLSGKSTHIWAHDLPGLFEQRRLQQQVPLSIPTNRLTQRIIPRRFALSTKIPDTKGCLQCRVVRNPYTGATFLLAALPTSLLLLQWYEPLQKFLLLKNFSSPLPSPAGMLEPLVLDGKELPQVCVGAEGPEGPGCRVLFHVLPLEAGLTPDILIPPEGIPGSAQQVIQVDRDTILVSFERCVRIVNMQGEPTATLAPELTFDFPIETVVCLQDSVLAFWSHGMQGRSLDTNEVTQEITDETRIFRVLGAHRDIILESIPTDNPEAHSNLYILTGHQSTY
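Note: values given as mean percent inhibition.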

SMILES	inhibition [%]
O=C1Nc2ccc(I)cc2C1=Cc1cc(Br)c(O)c(Br)c1	0.93
CCS(=O)(=O)c1ccc(OC)c(Nc2ncc(-c3cccc(-c4ccccc4F)c3)o2)c1	1.69
COc1ccc(-c2ccc3c(NC(=O)C4CC4)n[nH]c3n2)cc1	1.22
CCc1ccc(Oc2nccc(-c3c(-c4ccc(F)cc4)ncn3C3CCNCC3)n2)cc1	1.71
NCc1ccc(-n2c(-c3nonc3N)nc3cnccc32)cc1	3.62
CN1CCN(CCCNc2nc3ccc(Oc4ccc(NC(=O)Nc5cc(C(F)(F)F)ccc5F)cc4)cc3[nH]2)CC1	3.12
NS(=O)(=O)c1ccc(Nc2cc(-c3ccc(O)c(F)c3)n[nH]2)cc1	0.41
NS(=O)(=O)c1ccc(N/N=C2\C(=O)Nc3ccc(-c4cnco4)cc32)cc1	1.49
CCc1cccc(CC)c1/C=C/c1cncc(C(=O)NC)c1	0.77
FC(F)(F)c1cccc(Nc2nccc(-c3cnn4nc(-c5ccccc5)ccc34)n2)c1	0.58
COc1ccc2cc(-c3c(-c4ccncc4)nc(-c4ccc([S+](C)[O-])cc4C)n3C)ccc2c1 (stereo unspecified)	-0.16
CCS(=O)(=O)c1ccc(OC)c(Nc2ncc(-c3ccccc3Cl)o2)c1	0.68
C[C@@H](Oc1cc(-n2cnc3ccc(OCC4CCN(C)CC4)cc32)sc1C(N)=O)c1ccccc1Cl	2.59
C[C@@H](Oc1cc(-n2cnc3ccc(OC4CCN(C)CC4)cc32)sc1C(N)=O)c1ccccc1Cl	2.18
CCN(CC)Cc1ccc(Nc2nccc(-c3cnn4ncccc34)n2)cc1	3.21
Fc1ccc(-c2ncn(CCCN3CCOCC3)c2-c2ccncc2)cc1	2.31
